Hits are enriched below; roughly 2.4% of the tested compounds scored in any of these assays.
CHRM1 PAM – human CHRM1 positive allosteric modulation. P11229. CHO-K1 hM1, Fluo-8 calcium fluorescence, ACh EC20; 0% = ACh EC20, 100% = maximal ACh. activation, % at 3 µM. 360,000 tested, 0.088% active. AID 588819; in the data active means activation above about 19%, passing the limit was not always enough
Target sequence (P11229 whole entry, looked up): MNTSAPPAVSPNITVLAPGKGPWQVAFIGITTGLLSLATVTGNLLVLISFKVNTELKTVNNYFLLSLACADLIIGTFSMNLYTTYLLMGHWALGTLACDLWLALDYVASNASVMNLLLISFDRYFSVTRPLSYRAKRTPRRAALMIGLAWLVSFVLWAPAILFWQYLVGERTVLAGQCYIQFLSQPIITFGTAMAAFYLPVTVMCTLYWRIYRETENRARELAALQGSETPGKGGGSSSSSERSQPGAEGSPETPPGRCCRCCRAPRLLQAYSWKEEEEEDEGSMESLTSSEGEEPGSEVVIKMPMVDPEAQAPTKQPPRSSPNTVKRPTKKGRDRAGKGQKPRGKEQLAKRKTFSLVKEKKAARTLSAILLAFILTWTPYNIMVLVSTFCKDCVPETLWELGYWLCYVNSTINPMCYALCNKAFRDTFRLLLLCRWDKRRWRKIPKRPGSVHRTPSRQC
CHO-K1 Ca antag – counter-screen for M1 antagonists: effect in parental CHO-K1 cells; inhibition, % at 3 µM; 360,000 tested, 0.6% active; AID 602250; ATP-induced calcium, Fluo-8 fluorescence;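 active means inhibition above a per-plate cutoff, the plate's mean sample inhibition plus 3 SD, cut at about 24% in these data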
M1 PAM parental – counter-screen for M1 PAMs: effect in parental CHO-K1 cells | ATP EC20, Fluo-8 calcium fluorescence; 0% at ATP EC20, 100% at ATP max | activation, % at 3 µM | 360,000 tested, 0.02% active;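 active means activation above the run cutoff, the mean activation of all test compounds plus 3 SD, cut at about 40% in these data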;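 further: peak over basal fluorescence ratio in a 140 s read after ATP addition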
CHO-K1 Ca ag – nonselective activator or artifact in parental CHO-K1 cells | AID 602248 | Fluo-8 calcium fluorescence; scaled to maximal ATP response, vehicle zero | 360,000 tested, 0.48% active | activation, % at 3 µM; in the data active means activation above about 15%;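 further: untransfected CHO-K1 host cells lacking M1 receptor as counterscreen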
M1 ag – human M1 muscarinic receptor agonism; P11229; CHO-K1 hM1, Fluo-8 calcium fluorescence, agonist mode; 0% DMSO, 100% acetylcholine EC100; activation, % at 3 µM; 360,000 tested, 0.33% active;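 active means activation above the run's mean compound activation plus 3 SD, cut at about 16% in these data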;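 further: peak over basal fluorescence ratio within a 140 s kinetic read after compound addition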
CHRM1 antagonist – human CHRM1 antagonism; P11229; CHO-K1 hM1, Fluo-8 calcium fluorescence, ACh EC80 antagonist; inhibition, % at 3 µM; 360,000 tested, 1.3% active; AID 588852;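 active means percent inhibition above its own plate's cutoff, namely the mean of that plate's compound wells plus 3 SD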;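 further: peak over basal fluorescence ratio during 140 s after agonist addition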
Each line names hits and unclear results; the compound was inactive in the other large screens.

CCOC(=O)CNC(=O)CNC(=O)c1nn(-c2ccc(OC)c(Cl)c2)c(=O)c2ccccc12	CHO-K1 Ca antag 25.9
O=C(/C(N=Nc1cccc(C(F)(F)F)c1)=C(/O)c1cccs1)C(F)(F)F	CHO-K1 Ca ag 16
C=CCN(c1ccccc1)S(=O)(=O)c1ccc(Cl)c(C(=O)OCC(=O)c2[nH]c(C)c(C(C)=O)c2C)c1	CHO-K1 Ca antag 29, CHRM1 antagonist 31
C#CCOCCOCCOCCNc1nc(N2CCN(C(=O)C([C@@H](C)O)n3cc([C@@H](N)CCCCN)nn3)CC2)nc(N2CCN(C(=O)[C@H](CCCCN)n3cc([C@@H](N)[C@H](C)CC)nn3)CC2)n1 (stereo partly specified)	none
COc1cccc(CN(C)C(=O)c2cc(COc3ccc4ncccc4c3)on2)c1	CHO-K1 Ca antag 43.8, CHO-K1 Ca ag 19.3, CHRM1 antagonist 49.9
Cc1cc2c(cc1C)N[C@]1(C[C@H]3CCCC(=O)N4CC[C@@H](C1)[C@@H]34)C(=NC(C)(C)CC(C)(C)C)N2	none
CCN1CCN(c2nnc(-c3ccccc3)c3ccccc23)CC1	none
NC(=O)c1ccsc1NC(=O)COC(=O)Cc1ccccc1[N+](=O)[O-]	CHO-K1 Ca antag 31
CCOc1ccc(NS(=O)(=O)c2ccc(C(=O)N3CC(C)OC(C)C3)cc2)cc1 (stereo unspecified)	CHO-K1 Ca ag 41, M1 ag 55, CHRM1 antagonist 34
COc1ccccc1CN(Cc1nc2ccccc2c(=O)[nH]1)S(=O)(=O)c1ccc2ccccc2c1	CHRM1 antagonist 43
COCCNC(=O)C1CCCN(Cc2ccccc2)CC1 (stereo unspecified)	none
Cc1c(N2C(=O)/C(=C/C3CC=CCC3)SC2=S)c(=O)n(-c2ccccc2)n1C (stereo unspecified)	CHRM1 antagonist 73
CC1=Nc2cc(C(=O)NCCCN3CCOCC3)ccc2Sc2c(C)ccc(C)c21	none
COc1ccccc1NC(=O)C1CCN(S(=O)(=O)c2cccs2)CC1	none
CCC1C(C#N)=C(SCC(N)=O)NC2=C1C(=O)CC(C)(C)C2 (stereo unspecified)	none
CCOCCCNC(=O)CS(=O)(=O)Cc1nc(-c2cccc(OC)c2)oc1C	none
O=C(CCNS(=O)(=O)c1cccc2nsnc12)N1CCN(c2ccccn2)CC1	CHRM1 antagonist 89.4
COc1ccc(NC(=O)C2CCCCN2S(=O)(=O)c2ccc(F)cc2)c(OC)c1 (stereo unspecified)	CHO-K1 Ca antag 27
CCSc1nnc(-c2ccncc2)o1	none
CCN(CC)S(=O)(=O)c1ccc(/C=C/C(=O)Nc2ccc(Br)cc2F)cc1	CHRM1 antagonist 31
CCCn1c(SCC(=O)NC2CCC(C)CC2)n[nH]c1=O (stereo unspecified)	none
CN(C)c1ccc2c(c1)OC(N)=C(C#N)C2c1cccc(F)c1 (stereo unspecified)	CHO-K1 Ca ag 17
O=C(c1cccc(S(=O)(=O)N2CCN(c3ccc(F)cc3)CC2)c1)N1CCCC(C(F)(F)F)C1 (stereo unspecified)	CHRM1 antagonist 34
COc1ccc(C(CNC(=O)COc2ccccc2C)N2CCCCC2)cc1 (stereo unspecified)	none
Cc1cc(C(c2ccc(C)o2)c2ccc(C)o2)c(O)c([N+](=O)[O-])c1	none
CCN(CC#CCC(O)(c1ccccc1)c1ccccc1)C(C)C	CHRM1 antagonist 82
Fc1ccc(-c2cnc3n2CCCCC3)cc1	CHRM1 antagonist 39
COc1nc(SC)nc(Cl)c1Cc1ccc(OC(C)C)cc1	none
CCOC(=O)c1oc2ccc(OC)cc2c1NC(=O)CN1CCN(C)CC1	none
CC(=O)Nc1ccc(C(=O)COC(=O)C2CCCCC2)c(F)c1	none
c1ccc(-c2csc(-n3cnnn3)n2)cc1	CHO-K1 Ca antag 30
CSCCC(C(=O)Nc1c(C)cccc1C)N(C)CCc1ccccc1 (stereo unspecified)	none
COc1ccc(F)cc1C(=O)C1CCCN(Cc2cccn2-c2cccnc2)C1 (stereo unspecified)	none
CCOc1ccc(C(=O)NCC(=O)NCCCSc2ccccc2)cc1OCC	none
Cc1ccccc1S(=O)(=O)Cc1ccc(C(=O)NCCN(Cc2ccccc2)C(C)C)o1	none
CCOP(=O)(OCC)c1ccccc1OCP(C)(=O)COc1ccccc1P(=O)(OCC)OCC	none
Cc1ccc(C2(C)NC(=O)N(CC(=O)Nc3ccc4c(c3)OCO4)C2=O)cc1 (stereo unspecified)	none
OCCC1CN(Cc2nc(-c3ccccc3)cs2)CCN1CCc1ccccc1 (stereo unspecified)	CHO-K1 Ca ag 16
